# Results from publication PMC7862700, “An all-to-all approach to the identification of sequence-specific readers for epigenetic DNA modifications on cytosine”.
# Assays:
# Test in all cases: DAPPL (digital affinity profiling via proximity ligation, sequencing); 10 mM Tris-HCl pH 7.5, 50 mM NaCl, 1 mM DTT, 4% glycerol, room temperature, 30 min; GST-TFs on glutathione beads, 16-mer random dsDNA library, 0.1% formaldehyde crosslink after washing; high values mean tight binding
# [1] = molecular target: T1, FLI1 (Homo sapiens, UniProt Q01543 1-452); details: protein: recombinant; tags: N-terminal GST; dsDNA, one strand shown
# T1 sequence: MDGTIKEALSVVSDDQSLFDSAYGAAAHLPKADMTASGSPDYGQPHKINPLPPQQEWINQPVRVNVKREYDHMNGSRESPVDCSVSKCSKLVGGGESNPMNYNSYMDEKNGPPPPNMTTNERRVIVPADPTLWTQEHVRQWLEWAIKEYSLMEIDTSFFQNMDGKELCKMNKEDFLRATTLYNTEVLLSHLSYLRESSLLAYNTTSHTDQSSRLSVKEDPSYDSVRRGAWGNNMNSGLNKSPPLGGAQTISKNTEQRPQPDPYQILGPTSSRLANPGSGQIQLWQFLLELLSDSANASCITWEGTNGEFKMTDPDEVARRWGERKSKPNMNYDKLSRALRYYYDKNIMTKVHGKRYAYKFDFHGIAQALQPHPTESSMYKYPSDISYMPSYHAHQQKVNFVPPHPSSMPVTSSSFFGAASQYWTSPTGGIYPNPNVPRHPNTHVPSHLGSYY
# Method in brief: (§1)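 Binding signal is each hexamer's read frequency for a factor divided by its frequency in the tag-only sample. The factors were GST-fused human transcription factors from yeast, captured on glutathione beads, DNA-barcoded and pooled with that sample. Pools were incubated with 200 nmole of a random double-stranded 16-mer DNA library in Tris/NaCl/DTT/glycerol buffer at room temperature for 30 min, then washed, crosslinked with 0.1% formaldehyde, proximity-ligated with BsaI/T4 ligase (1 h, 37 °C), PCR-amplified and sequenced on an Illumina NextSeq500.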
# [2] = molecular target: T2, ELK1 (Homo sapiens, UniProt P19419 1-428); details: protein: recombinant; tags: N-terminal GST; dsDNA, one strand shown
# T2 sequence: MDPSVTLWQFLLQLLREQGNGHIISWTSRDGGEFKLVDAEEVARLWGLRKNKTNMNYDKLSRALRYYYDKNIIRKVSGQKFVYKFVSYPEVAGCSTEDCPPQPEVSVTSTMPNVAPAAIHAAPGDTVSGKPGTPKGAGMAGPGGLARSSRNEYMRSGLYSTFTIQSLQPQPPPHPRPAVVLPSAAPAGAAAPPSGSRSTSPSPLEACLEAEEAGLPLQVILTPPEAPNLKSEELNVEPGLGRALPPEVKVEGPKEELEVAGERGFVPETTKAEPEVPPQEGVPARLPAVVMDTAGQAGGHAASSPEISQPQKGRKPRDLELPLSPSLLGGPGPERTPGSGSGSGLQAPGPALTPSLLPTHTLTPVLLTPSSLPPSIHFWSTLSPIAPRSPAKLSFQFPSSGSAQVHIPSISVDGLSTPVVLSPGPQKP
# Method in brief: as §1
# [3] = molecular target: T3, GABPA (Homo sapiens, UniProt Q06546 1-454); details: protein: recombinant; tags: N-terminal GST; dsDNA, one strand shown
# T3 sequence: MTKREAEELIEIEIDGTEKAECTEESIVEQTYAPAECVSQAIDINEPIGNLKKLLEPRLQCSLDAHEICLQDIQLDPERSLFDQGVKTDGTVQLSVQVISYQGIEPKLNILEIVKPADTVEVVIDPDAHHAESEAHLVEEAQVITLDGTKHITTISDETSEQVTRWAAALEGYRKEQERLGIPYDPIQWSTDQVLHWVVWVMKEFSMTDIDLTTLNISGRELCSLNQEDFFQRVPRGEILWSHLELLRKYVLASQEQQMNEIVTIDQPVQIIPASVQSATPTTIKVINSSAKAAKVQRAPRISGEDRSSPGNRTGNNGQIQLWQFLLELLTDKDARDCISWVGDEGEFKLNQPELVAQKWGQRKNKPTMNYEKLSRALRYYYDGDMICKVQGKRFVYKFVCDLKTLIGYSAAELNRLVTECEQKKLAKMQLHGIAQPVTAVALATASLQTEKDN
# Method in brief: as §1
# [4] = molecular target: T4, ERG (Homo sapiens, UniProt P11308 1-479); details: protein: recombinant; tags: N-terminal GST; dsDNA, one strand shown
# T4 sequence: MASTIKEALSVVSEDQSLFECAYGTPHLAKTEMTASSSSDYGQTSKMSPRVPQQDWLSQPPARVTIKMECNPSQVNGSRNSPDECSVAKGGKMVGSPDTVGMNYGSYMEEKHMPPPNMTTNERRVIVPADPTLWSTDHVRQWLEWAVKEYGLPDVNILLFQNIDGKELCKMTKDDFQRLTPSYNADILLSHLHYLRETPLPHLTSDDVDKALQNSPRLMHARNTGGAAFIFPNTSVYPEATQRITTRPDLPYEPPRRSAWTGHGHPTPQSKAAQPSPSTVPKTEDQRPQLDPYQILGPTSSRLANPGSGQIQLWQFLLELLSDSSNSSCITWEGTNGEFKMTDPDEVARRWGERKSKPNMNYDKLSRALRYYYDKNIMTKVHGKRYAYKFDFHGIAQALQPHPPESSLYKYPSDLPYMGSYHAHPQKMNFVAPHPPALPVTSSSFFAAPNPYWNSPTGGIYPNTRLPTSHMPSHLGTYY
# Method in brief: as §1
# [5] = molecular target: ELF1 (Homo sapiens, UniProt P32519 1-619); details: protein: recombinant; tags: N-terminal GST; dsDNA, one strand shown
# Method in brief: as §1
# [6] = molecular target: T5, EHF (Homo sapiens, UniProt Q9NZC4 1-300); details: protein: recombinant; tags: N-terminal GST; dsDNA, one strand shown
# T5 sequence: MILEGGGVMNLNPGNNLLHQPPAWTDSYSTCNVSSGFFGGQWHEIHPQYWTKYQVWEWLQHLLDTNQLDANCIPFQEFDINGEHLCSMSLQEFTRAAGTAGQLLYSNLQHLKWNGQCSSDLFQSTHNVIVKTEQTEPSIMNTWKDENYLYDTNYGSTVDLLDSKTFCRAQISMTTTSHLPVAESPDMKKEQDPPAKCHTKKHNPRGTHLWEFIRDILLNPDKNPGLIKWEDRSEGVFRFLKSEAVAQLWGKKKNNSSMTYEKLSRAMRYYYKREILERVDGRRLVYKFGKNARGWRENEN
# Method in brief: as §1
# [7] = molecular target: SPI1 (Homo sapiens, UniProt P17947 1-270); details: protein: recombinant; tags: N-terminal GST; dsDNA, one strand shown
# Method in brief: as §1
# [8] = molecular target: SPIB (Homo sapiens, UniProt Q01892 1-262); details: protein: recombinant; tags: N-terminal GST; dsDNA, one strand shown
# Method in brief: as §1
# [9] = molecular target: T6, ELK3 (Homo sapiens, UniProt P41970 1-407); details: protein: recombinant; tags: N-terminal GST; dsDNA, one strand shown
# T6 sequence: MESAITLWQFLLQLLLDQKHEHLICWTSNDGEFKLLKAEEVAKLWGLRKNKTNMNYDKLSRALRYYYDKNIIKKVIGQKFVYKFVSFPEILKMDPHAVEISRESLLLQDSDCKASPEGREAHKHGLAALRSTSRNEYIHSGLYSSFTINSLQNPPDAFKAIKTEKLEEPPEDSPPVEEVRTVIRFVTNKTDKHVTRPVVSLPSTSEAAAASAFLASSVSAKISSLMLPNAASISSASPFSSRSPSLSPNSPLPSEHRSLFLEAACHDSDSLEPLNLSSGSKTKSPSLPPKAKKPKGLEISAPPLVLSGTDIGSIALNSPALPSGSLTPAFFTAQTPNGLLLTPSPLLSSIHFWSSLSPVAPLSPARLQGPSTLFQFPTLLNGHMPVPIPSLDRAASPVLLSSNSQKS
# Method in brief: as §1
# [10] = molecular target: T7, FEV (Homo sapiens, UniProt Q99581 1-238); details: protein: recombinant; tags: N-terminal GST; dsDNA, one strand shown
# T7 sequence: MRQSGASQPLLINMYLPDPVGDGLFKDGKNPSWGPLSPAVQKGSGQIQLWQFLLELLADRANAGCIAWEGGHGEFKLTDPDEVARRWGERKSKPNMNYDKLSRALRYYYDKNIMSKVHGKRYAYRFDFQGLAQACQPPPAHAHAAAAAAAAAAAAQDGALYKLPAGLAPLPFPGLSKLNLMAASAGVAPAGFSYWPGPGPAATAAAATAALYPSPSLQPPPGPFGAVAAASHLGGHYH
# Method in brief: as §1
# [11] = molecular target: ETV5 (Homo sapiens, UniProt P41161 1-510); details: protein: recombinant; tags: N-terminal GST; dsDNA, one strand shown
# Method in brief: as §1
# [12] = molecular target: HSF1 (Homo sapiens, UniProt Q00613 1-529); details: protein: recombinant; tags: N-terminal GST; chain copies: 3; dsDNA, one strand shown
# Method in brief: as §1
# [13] = molecular target: T8, SPIC (Homo sapiens, UniProt Q8N5J4 1-248); details: protein: recombinant; tags: N-terminal GST; dsDNA, one strand shown
# T8 sequence: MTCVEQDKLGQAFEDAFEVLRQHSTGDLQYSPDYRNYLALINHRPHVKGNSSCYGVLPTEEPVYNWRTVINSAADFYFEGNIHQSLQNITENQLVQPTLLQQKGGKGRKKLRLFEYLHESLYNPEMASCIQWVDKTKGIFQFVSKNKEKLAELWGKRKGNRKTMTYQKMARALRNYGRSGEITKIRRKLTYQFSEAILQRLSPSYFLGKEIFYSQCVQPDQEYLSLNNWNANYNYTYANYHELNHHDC
# Method in brief: as §1
# [14] = molecular target: ELF4 (Homo sapiens, UniProt Q99607 1-663); details: protein: recombinant; tags: N-terminal GST; dsDNA, one strand shown
# Method in brief: as §1
# [15] = molecular target: T9, ELK4 (Homo sapiens, UniProt P28324-2 1-405); details: protein: recombinant; tags: N-terminal GST; dsDNA, one strand shown
# T9 sequence: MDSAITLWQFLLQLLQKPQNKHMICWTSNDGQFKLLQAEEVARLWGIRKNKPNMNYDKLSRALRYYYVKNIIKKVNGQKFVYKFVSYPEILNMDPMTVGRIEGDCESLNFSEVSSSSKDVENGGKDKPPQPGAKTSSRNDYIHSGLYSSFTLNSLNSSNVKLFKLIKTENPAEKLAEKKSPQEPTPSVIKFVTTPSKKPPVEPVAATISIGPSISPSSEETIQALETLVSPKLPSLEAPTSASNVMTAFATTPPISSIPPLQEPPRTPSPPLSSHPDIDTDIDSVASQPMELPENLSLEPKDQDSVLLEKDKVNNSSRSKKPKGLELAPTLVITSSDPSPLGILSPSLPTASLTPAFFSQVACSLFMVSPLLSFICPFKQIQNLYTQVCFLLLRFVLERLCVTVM
# Method in brief: as §1
# [16] = molecular target: T10, ETV2 (Homo sapiens, UniProt O00321 1-342); details: protein: recombinant; tags: N-terminal GST; dsDNA, one strand shown
# T10 sequence: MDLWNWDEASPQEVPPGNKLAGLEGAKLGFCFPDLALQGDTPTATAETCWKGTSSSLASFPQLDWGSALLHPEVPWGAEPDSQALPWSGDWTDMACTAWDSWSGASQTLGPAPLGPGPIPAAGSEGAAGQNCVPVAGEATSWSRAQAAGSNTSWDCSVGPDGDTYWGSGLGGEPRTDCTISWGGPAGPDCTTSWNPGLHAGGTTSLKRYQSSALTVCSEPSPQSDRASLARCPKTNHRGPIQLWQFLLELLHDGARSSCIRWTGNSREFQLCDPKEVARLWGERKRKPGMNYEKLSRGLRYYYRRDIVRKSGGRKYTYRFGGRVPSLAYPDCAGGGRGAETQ
# Method in brief: as §1
# [17] = molecular target: T11, ELF3 (Homo sapiens, UniProt P78545 1-371); details: protein: recombinant; tags: N-terminal GST; dsDNA, one strand shown
# T11 sequence: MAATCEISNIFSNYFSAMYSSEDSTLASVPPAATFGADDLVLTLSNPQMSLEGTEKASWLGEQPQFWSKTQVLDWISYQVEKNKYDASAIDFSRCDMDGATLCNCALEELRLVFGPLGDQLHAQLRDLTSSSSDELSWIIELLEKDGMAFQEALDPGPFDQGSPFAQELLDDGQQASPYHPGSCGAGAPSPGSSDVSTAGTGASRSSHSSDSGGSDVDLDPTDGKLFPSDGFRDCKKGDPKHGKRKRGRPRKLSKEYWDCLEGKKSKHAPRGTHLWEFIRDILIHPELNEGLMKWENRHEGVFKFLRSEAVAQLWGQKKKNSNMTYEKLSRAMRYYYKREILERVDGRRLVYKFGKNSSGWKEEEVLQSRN
# Method in brief: as §1
# [18] = molecular target: CRX (Homo sapiens, UniProt O43186 1-299); details: protein: recombinant; tags: N-terminal GST; dsDNA, one strand shown
# Method in brief: as §1
# [19] = molecular target: ETV1 (Homo sapiens, UniProt P50549 1-477); details: protein: recombinant; tags: N-terminal GST; dsDNA, one strand shown
# Method in brief: as §1
# Chain of ETV5 (P41161 whole entry): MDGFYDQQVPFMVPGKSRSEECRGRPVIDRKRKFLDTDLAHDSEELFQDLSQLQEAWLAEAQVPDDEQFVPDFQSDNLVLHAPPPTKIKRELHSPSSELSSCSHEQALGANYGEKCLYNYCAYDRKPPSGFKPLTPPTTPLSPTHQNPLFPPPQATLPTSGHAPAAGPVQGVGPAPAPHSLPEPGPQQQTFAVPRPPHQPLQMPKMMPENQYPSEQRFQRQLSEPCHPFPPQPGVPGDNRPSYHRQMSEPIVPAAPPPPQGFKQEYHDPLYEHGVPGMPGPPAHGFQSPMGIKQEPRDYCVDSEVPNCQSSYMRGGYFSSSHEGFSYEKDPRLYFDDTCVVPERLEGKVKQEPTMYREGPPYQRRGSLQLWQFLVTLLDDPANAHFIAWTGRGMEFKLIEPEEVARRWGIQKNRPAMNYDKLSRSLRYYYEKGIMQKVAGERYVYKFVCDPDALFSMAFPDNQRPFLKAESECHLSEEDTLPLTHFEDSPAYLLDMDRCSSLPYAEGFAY
# Chain of ETV1 (P50549 whole entry): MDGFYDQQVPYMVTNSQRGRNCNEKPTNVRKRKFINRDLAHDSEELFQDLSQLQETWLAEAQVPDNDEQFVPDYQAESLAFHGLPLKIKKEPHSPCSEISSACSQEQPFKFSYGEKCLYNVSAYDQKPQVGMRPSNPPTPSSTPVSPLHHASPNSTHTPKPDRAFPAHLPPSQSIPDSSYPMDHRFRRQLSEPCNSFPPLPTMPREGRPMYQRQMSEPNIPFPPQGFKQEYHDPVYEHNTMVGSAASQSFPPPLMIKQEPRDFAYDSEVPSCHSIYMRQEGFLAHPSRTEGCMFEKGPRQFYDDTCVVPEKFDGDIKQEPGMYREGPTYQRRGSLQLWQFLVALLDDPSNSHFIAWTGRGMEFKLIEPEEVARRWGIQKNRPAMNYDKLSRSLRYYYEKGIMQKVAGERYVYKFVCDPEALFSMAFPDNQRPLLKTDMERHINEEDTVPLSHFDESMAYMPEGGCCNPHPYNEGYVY
# Chain of SPIB (Q01892 whole entry): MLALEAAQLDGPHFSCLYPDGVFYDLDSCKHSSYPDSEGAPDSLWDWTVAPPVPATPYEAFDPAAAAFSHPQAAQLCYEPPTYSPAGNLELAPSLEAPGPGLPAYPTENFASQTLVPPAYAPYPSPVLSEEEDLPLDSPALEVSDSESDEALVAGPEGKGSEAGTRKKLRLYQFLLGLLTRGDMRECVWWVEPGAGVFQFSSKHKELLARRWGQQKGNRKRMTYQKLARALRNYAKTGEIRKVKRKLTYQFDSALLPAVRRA
# Chain of HSF1 (Q00613 whole entry): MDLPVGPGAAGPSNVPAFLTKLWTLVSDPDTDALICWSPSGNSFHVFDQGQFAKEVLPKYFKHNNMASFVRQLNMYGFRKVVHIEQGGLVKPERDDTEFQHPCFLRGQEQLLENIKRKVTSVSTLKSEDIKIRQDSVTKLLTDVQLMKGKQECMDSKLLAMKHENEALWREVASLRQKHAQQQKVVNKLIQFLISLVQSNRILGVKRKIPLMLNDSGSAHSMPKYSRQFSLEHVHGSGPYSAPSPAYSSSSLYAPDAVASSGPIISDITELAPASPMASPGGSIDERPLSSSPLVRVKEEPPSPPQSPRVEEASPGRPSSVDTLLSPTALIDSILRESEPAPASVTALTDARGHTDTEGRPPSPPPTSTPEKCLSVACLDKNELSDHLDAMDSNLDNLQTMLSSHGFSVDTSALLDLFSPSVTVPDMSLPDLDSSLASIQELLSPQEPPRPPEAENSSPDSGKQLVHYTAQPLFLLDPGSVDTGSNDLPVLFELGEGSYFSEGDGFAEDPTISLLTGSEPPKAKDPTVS
# Chain of ELF1 (P32519 whole entry): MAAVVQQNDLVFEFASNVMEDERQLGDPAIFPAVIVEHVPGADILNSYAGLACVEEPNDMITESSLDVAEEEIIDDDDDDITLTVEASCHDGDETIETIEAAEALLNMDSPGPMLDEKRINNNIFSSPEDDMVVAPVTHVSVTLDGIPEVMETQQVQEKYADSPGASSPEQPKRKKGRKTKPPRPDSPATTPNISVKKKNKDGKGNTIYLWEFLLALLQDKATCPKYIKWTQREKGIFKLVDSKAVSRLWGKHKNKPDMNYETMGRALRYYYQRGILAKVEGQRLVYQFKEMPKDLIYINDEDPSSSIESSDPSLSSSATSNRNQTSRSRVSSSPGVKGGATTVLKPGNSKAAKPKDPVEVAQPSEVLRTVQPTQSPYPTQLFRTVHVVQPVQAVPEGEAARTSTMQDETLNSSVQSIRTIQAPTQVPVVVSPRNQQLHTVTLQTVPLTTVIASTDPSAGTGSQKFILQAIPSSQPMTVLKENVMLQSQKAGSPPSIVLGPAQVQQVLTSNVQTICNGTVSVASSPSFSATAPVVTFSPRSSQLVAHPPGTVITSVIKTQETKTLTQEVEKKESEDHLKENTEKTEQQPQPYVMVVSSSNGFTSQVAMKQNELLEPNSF
# Chain of ELF4 (Q99607 whole entry): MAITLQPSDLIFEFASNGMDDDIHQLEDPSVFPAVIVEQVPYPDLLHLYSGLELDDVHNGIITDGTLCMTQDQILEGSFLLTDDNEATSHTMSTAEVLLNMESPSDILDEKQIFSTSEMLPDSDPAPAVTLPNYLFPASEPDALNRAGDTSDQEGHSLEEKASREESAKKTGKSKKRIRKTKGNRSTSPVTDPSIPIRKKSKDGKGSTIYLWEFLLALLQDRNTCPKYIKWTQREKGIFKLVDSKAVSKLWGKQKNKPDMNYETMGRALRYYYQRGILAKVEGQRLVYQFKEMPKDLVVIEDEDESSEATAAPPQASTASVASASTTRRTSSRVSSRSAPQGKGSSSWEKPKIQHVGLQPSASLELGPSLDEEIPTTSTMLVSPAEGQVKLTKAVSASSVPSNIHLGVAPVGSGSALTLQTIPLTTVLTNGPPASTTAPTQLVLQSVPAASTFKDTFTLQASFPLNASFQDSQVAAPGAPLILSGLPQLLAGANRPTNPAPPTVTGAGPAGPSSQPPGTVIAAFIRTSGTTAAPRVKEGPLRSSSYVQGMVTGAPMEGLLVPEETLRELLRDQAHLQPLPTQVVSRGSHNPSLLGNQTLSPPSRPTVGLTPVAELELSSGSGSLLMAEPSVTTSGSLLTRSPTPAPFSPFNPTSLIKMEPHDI
# Chain of CRX (O43186 whole entry): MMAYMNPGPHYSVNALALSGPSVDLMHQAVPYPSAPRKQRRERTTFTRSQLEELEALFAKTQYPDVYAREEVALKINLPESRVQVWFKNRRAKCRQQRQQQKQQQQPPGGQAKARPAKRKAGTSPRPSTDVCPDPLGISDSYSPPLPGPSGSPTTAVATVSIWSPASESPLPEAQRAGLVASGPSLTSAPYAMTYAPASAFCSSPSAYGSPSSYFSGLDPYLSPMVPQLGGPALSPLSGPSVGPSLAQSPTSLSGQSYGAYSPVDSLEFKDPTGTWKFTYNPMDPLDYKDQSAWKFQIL
sequence,measurement,setting,value
CCTCTG,binding signal,[1],"1.57 fold enrichment (6-mer frequency, TF over GST control)"
same,binding signal,[2],"1.75 fold enrichment (6-mer frequency, TF over GST control)"
same,binding signal,[3],"1.63 fold enrichment (6-mer frequency, TF over GST control)"
same,binding signal,[4],"1.62 fold enrichment (6-mer frequency, TF over GST control)"
same,binding signal,[5],"1.65 fold enrichment (6-mer frequency, TF over GST control)"
same,binding signal,[6],"1.67 fold enrichment (6-mer frequency, TF over GST control)"
same,binding signal,[7],"1.63 fold enrichment (6-mer frequency, TF over GST control)"
same,binding signal,[8],"1.6 fold enrichment (6-mer frequency, TF over GST control)"
same,binding signal,[9],"1.58 fold enrichment (6-mer frequency, TF over GST control)"
same,binding signal,[10],"1.48 fold enrichment (6-mer frequency, TF over GST control)"
same,binding signal,[11],"1.56 fold enrichment (6-mer frequency, TF over GST control)"
same,binding signal,[12],"1.39 fold enrichment (6-mer frequency, TF over GST control)"
same,binding signal,[13],"1.44 fold enrichment (6-mer frequency, TF over GST control)"
same,binding signal,[14],"1.66 fold enrichment (6-mer frequency, TF over GST control)"
same,binding signal,[15],"1.9 fold enrichment (6-mer frequency, TF over GST control)"
same,binding signal,[16],"1.5 fold enrichment (6-mer frequency, TF over GST control)"
same,binding signal,[17],"1.73 fold enrichment (6-mer frequency, TF over GST control)"
same,binding signal,[18],"1.36 fold enrichment (6-mer frequency, TF over GST control)"
same,binding signal,[19],"1.67 fold enrichment (6-mer frequency, TF over GST control)"
